Each structure is given as a SMILES string. Where “and” joins values, the source holds several entries; their conditions need not be identical. Identical values can stand only once. Results filed as inconclusive are left out. A structure can be active in one record and inactive in another. Calls of active or inactive are those of the source. Unless noted, calls come from the whole dose curve; as a rule, active = well fitted curve in the direction sought with a large enough effect in the repeat runs; inconclusive = weak or mixed curves; inactive = no such curve, though single readings can be large; an effect the other way counts as inactive or inconclusive.

Test [1] can be described thus: qHTS assay to test for compound auto fluorescence at 535 nm (green) in HEK293 cells (AID 720680). Note: potency is the fitted concentration of half-maximal effect.
Test [2] in a line: qHTS assay to test for compound auto fluorescence at 460 nm (blue) in HEK293 cell free culture (AID 720681). Put shortly:
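Compounds were added to cell-free DMEM with 10% FBS and fluorescence read directly. The blue channel used 405 nm excitation and 460 nm emission, with triamterene as the reference fluorophore.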
For orientation: qHTS replaces the single test concentration by a dilution series.

A short description of test [3]: qHTS assay to test for compound auto fluorescence at 535 nm (green) in HEK293 cell free culture (AID 720682). Note: potency is the fitted concentration of half-maximal effect. Put shortly: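 Cell-free medium (DMEM, 10% FBS) receives compound or DMSO by pintool. Plate read directly at Ex 485/Em 535 nm. Signal converted to fluorescein equivalency.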
The nature of test [4]: qHTS assay to test for compound auto fluorescence at 590 nm (red) in HEK293 cell free culture (AID 720683). In outline: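 Cell-free wells of DMEM with 10% FBS received compound, and intrinsic fluorescence was read at excitation/emission 540/590 nm. Values expressed as equivalence to Rose Bengal sodium.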
The nature of test [5]: qHTS assay to test for compound auto fluorescence at 590 nm (red) in HepG2 cell free culture (AID 720684). Put shortly:
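Compound was pinned into wells holding MEM with 10% FBS and no cells, and red fluorescence was read at Ex/Em 540/590 nm. Signal is expressed as auto fluorescence equivalency relative to Rose Bengal sodium.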

Test [6] is described as follows: qHTS assay to test for compound auto fluorescence at 535 nm (green) in HepG2 cell free culture (AID 720686). Note: potency is the fitted concentration of half-maximal effect.
Test [7] in a line: qHTS assay to test for compound auto fluorescence at 460 nm (blue) in HepG2 cells (AID 720687). In outline: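 HepG2 cells in MEM with 10% FBS, attached overnight at 37 C, were exposed to compound or DMSO for 1 hr at 37 C, 5% CO2. Blue fluorescence was read at 405/460 nm, with triamterene as reference fluorophore.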
Test [8] in a line: qHTS assay to identify small molecule antagonists of the glucocorticoid receptor (GR) signaling pathway - cell viability counter screen (AID 720693). Note: nearly all actives have a fitted effect of over 55% in size.
The nature of test [9]: qHTS assay for identifying genotoxic compounds that show differential cytotoxicity against isogenic chicken DT40 cell lines with known DNA damage response pathways - wild type cell line (AID 743012). Note: nearly all actives have a fitted effect of over 60% in size. Note: potency is the fitted concentration of half-maximal effect. Put shortly: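 Using parental DT40 (300 cells/well), compounds delivered in DMSO incubate 40 h at 37 C/5% CO2. CellTiter-Glo reagent then stands 30 min at room temperature, and luminescence gives cell viability.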

Test [10] is described as follows: qHTS assay for identifying genotoxic compounds that show differential cytotoxicity against isogenic chicken DT40 cell lines with known DNA damage response pathways - Rev3 mutant cell line (AID 743014). Note: nearly all actives have a fitted effect of over 55% in size. Note: potency is the fitted concentration of half-maximal effect.
Test [11] is described as follows: qHTS assay for identifying genotoxic compounds that show differential cytotoxicity against isogenic chicken DT40 cell lines with known DNA damage response pathways - Rad54/Ku70 mutant cell line (AID 743015). Note: nearly all actives have a fitted effect of over 60% in size. Note: potency is the fitted concentration of half-maximal effect.
A short description of test [12]: qHTS assay to identify small molecule antagonists of the androgen receptor (AR) signaling pathway - cell viability counter screen (AID 743033; note: nearly all actives have a fitted effect of over 45% in size).
Test [13] is described as follows: qHTS assay to identify small molecule antagonists of the androgen receptor (AR) signaling pathway using the MDA cell line - cell viability counter screen (AID 743041; note: nearly all actives have a fitted effect of over 45% in size). Put shortly: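 MDA-kb2 AR-luc cells (MMTV-luciferase, AR/GR responsive) treated with compounds plus R1881 agonist for 16 h at 37C. CellTiter-Fluor added at 15.5 h; fluorescence read after 30 min in the same wells.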

Test [14] can be described thus: qHTS assay to identify small molecule antagonists of the thyroid receptor (TR) signaling pathway - cell viability counter screen (AID 743064). Note: nearly all actives have a fitted effect of over 50% in size. In outline: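 GH3.TRE-Luc cells, 4 h pre-plating; cpd + T3 1 nM final; 37 °C 23.5 h; CellTiter-Fluor 30 min; fluorescence read.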
Test [15] concerns the target Glucocorticoid receptor (Homo sapiens) (UniProt P04150). As to the kind of experiment: qHTS assay to identify small molecule agonists of the glucocorticoid receptor (GR) signaling pathway (AID 720691; active = well fitted activation curve with a large enough effect in the signal ratio in the repeat runs, not every such curve was filed as active; the % refers to the signal ratio). In outline:
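Reporter read-out: fluorescence intensity following 2 h room-temperature LiveBLAzer B/G FRET substrate loading. Prior step: GR-bla HeLa cells held 4 h, then treated 18 h at 37 C.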

For test [16] the target is unchanged. As to the kind of experiment: qHTS assay to identify small molecule antagonists of the glucocorticoid receptor (GR) signaling pathway (AID 720692; active = well fitted inhibition curve with a large enough effect in the signal ratio in the repeat runs, not every such curve was filed as active; the % refers to the signal ratio). In outline: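 Dexamethasone (5 nM final) stimulated a stably integrated GRE-beta-lactamase reporter in HeLa cells during 18 h co-incubation with compounds; signal was quantified as fluorescence intensity of B/G FRET substrate after 2 h.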

Test [17] is described as follows: qHTS assay to identify small molecule antagonists of the thyroid receptor (TR) signaling pathway (AID 743065). Note: series mostly up to about 70 µM; nearly all actives have a fitted effect of over 55% in size. Put shortly:
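GH3.TRE-Luc rat pituitary cells (two TREs driving luciferase) were dosed with compound, then stimulated with 1 nM T3 (final) for 23.5 h at 37 C. ONE-Glo luminescence was the read-out, with CellTiter-Fluor fluorescence as the cytotoxicity counter-screen.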

Test [18] has as its target Androgen receptor (Homo sapiens) (UniProt P10275). Briefly: qHTS assay to identify small molecule agonists of the androgen receptor (AR) signaling pathway (AID 743036; active = well fitted activation curve with a large enough effect in the signal ratio in the repeat runs, with a control signal flat, not every such curve was filed as active; the % refers to the signal ratio). Put shortly: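 AR-bla HEK293 cells, 2,000/well; 4 h preincubation 37C/5% CO2; compound (DMSO) 16 h at 37C; LiveBLAzer B/G FRET substrate 2 h RT; fluorescence intensity read-out.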
The target is the same in test [19]. Briefly: qHTS assay to identify small molecule antagonists of the androgen receptor (AR) signaling pathway using the MDA cell line (AID 743042; note: nearly all actives have a fitted effect of over 55% in size). In outline:
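MDA-kb2 breast carcinoma cells carrying MMTV-luciferase (AR/GR responsive) were co-treated with compounds and the agonist R1881 for 16 h at 37C. Inhibition read as ONE-Glo luminescence; CellTiter-Fluor fluorescence measured in parallel for cytotoxicity.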
% is set by controls: 0 for no effect and ±100 for the full control effect; tags give direction and shape of the fitted curve or compound fluorescence and quenching.

Chain of Glucocorticoid receptor (Homo sapiens) (P04150 whole entry, looked up): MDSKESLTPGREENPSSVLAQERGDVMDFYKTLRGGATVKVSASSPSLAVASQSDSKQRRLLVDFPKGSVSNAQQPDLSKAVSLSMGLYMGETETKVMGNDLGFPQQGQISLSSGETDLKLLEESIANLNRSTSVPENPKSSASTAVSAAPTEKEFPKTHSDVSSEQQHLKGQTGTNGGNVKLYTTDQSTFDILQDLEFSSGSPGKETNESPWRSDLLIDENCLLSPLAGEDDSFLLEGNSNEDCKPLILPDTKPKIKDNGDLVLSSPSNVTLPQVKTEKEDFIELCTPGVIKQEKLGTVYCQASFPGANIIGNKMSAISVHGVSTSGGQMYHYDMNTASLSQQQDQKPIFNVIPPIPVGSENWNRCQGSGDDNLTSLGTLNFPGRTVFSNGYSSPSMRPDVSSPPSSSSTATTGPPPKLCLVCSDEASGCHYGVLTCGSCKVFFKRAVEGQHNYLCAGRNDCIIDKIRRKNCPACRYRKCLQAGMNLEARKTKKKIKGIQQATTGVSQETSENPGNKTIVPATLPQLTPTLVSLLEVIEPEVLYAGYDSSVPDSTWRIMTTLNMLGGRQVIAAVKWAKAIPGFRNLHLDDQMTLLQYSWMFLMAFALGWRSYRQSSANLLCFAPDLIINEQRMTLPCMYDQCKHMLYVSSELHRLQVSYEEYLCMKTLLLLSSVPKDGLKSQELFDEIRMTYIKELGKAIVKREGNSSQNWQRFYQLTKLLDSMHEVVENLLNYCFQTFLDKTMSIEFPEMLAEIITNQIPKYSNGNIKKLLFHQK
Chain of Androgen receptor (Homo sapiens) (P10275 whole entry, looked up): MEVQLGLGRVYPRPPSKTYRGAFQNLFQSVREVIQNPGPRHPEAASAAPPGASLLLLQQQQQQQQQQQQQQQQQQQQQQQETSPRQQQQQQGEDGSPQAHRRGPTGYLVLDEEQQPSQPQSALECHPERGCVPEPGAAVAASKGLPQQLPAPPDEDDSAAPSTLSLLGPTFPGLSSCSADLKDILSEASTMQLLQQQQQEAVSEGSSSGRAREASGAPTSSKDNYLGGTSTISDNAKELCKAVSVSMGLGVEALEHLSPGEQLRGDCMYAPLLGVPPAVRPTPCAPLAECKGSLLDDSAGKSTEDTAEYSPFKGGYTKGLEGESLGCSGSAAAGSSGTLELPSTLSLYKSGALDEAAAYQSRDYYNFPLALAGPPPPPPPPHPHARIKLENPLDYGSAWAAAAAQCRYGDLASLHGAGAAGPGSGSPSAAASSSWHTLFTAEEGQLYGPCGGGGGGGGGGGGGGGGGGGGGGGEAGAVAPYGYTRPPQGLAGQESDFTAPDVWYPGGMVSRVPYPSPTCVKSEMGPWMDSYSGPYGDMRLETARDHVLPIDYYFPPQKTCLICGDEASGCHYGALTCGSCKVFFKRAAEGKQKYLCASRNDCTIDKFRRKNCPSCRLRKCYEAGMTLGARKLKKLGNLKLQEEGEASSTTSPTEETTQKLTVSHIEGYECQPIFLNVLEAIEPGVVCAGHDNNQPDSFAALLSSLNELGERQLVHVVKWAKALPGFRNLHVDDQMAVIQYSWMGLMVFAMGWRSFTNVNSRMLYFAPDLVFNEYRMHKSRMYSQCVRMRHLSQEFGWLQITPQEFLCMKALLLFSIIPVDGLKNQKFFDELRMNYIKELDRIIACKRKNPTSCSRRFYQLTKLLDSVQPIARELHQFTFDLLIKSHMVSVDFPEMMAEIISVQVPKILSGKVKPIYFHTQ

With `NC=O`, the Potency entry in [1], in [3], in test [4], in test [5], in [6] and in test [8] was “inactive” throughout. Further, the Potency result in [9], in [10], in [11], in [12], in test [13] and in test [14] was “inactive” throughout. Further, the result in test [2] and in [7] was inactive.
For `CC1=CC2C3CC(C=C3C)C2C1` (stereo unspecified), the Potency result in [1], in test [3], in [4], in [5], in test [6] and in test [15] was “inactive” in each case. Moreover, the Potency entry in [16], in test [8], in [12], in test [13], in [14] and in [17] was “inactive” in each case. Moreover, the outcome in test [2] and in test [7] was inactive. The Potency entry in [10] is “inactive and 54.5 µM (active)”; in [11], “inactive and 30.6 µM (active)”.
As for `Cc1cc2nc3c(=O)[nH]c(=O)nc-3n(C[C@H](O)[C@H](O)[C@H](O)CO)c2cc1C`, the Potency in test [1] is 35.5 µM [fluorescent] (active) [middle of 4 runs]; in test [3] it was 31.6 µM [fluorescent] (active) [middle of 4 runs]; in test [6] it was 17.8 µM [fluorescent] (active) and 39.8 µM [fluorescent] (active) and 35.5 µM [fluorescent] (active); in test [11], 18.8 µM (active) and inactive. In addition, the call in test [2] and in [7] was inactive. Besides, the Potency entry in test [4], in test [5], in test [15], in [8], in [9] and in [10] was “inactive” in each case. In addition, in test [12], the Potency result is “inactive”.
On to `Nc1ccc(S(=O)(=O)Nc2cnc3ccccc3n2)cc1`, for which the Potency entry in [1], in test [3], in [4], in test [5], in test [6] and in test [15] was “inactive” in each case. Moreover, the Potency entry in [16], in test [8], in test [9], in test [10], in test [11] and in [12] was “inactive” each time. Also, the Potency entry in test [13], in test [14] and in [17] was “inactive” in each case. The outcome in test [2] and in test [7] was inactive.
Regarding `O=C(c1ccccc1)c1ccccc1O`, the Potency result in test [1], in test [3], in test [4], in test [5], in [6] and in test [15] was “inactive” throughout. The Potency entry in test [16], in test [8], in [9], in [11], in test [12] and in test [13] was “inactive” throughout. Also, the Potency entry in [19] and in [14] was “inactive” throughout. Also, the compound was classed as inactive in test [2], in [7] and in test [18].
Take `Nc1ncnc2nc[nH]c12`: the Potency entry in test [1], in [3], in test [4], in [5], in test [6] and in [15] was “inactive” throughout. For the same compound, the Potency entry in test [16], in test [9], in test [10], in test [11], in test [12] and in [13] was “inactive” each time. Besides, the compound was classed as inactive in test [2] and in test [7].
Regarding `COc1ccc(OC)c(C(O)CNC(=O)CN)c1` (stereo unspecified), the Potency entry in [1], in test [3], in [4], in test [5], in [6] and in [15] was “inactive” throughout. The Potency result in test [16], in test [8], in test [9], in [11], in test [12] and in test [13] was “inactive” in each case. The result in test [2] and in test [7] was inactive.
Take `O=C=Nc1ccc(Cc2ccc(N=C=O)cc2)cc1`: the Potency result in test [1], in [3], in [4], in test [5], in test [6] and in test [15] was “inactive” in each case. In addition, the Potency result in test [16], in [8], in [11], in [12], in test [13] and in [14] was “inactive” in each case. Moreover, the Potency entry in test [17] is “inactive”. Also, the compound was classed as inactive in [2] and in test [7]. For the same compound, in test [9], the Potency is 21.3 µM (active) and inactive.
Regarding `CC(C)(C)NC(=O)[C@H]1CC[C@H]2[C@@H]3CC[C@H]4NC(=O)C=C[C@]4(C)[C@H]3CC[C@]12C`, the Potency entry in test [1], in test [3], in test [4], in test [5], in [6] and in test [15] was “inactive” in each case. The Potency result in test [16], in test [8], in [9], in test [12], in test [13] and in [14] was “inactive” in each case. Moreover, the result in test [2] and in test [7] was inactive. Moreover, in [11], the Potency entry is “inactive and 68.6 µM (active)”.

The record behind these values is PubChem BioAssay (Tox21).
